The source of these data is PubChem BioAssay (NCI).

Experiment [1] in a line: NCI Yeast Anticancer Drug Screen. Data for the rad50 strain (AID 155).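 Further: 0% = growth of vehicle-only cultures of the same strain.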 The conditions noted are these: S. cerevisiae rad50 strain growth inhibition, stronger effect = higher value. The essentials:
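Growth of the mutant yeast was measured after compound exposure and referenced to vehicle-treated cultures.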

Experiment [2] in a line: NCI Yeast Anticancer Drug Screen. Data for the mec2-1 strain (AID 157). The conditions noted are these: S. cerevisiae mec2-1 strain, stronger effect = higher value. The method, boiled down: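 Growth inhibition is read against vehicle-treated controls after compound exposure of the mec2-1 yeast strain, which is defective in DNA damage repair or cell cycle control.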
Experiment [3] can be described thus: NCI Yeast Anticancer Drug Screen. Data for the sgs1 mgt1 strain (AID 161).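 Further: 0% = growth of cultures given vehicle only.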 As to conditions: S. cerevisiae sgs1 mgt1 strain, stronger effect = higher value. The method, boiled down: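 This yeast growth screen uses a strain with defined DNA-repair lesions; compound-treated growth is compared with vehicle-treated growth.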
The nature of experiment [4]: NCI Yeast Anticancer Drug Screen. Data for the cln2 rad14 strain (AID 165).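 Further: 0% = growth equal to vehicle treated cultures.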 As to conditions: S. cerevisiae cln2 rad14 strain, stronger effect = higher value. The essentials:
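Growth inhibition, relative to vehicle-treated controls, is the read-out. The test organism is a yeast strain with defined genetic alterations, cln2 rad14.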

Experiment [5] can be described thus: NCI Yeast Anticancer Drug Screen. Data for the bub3 strain (AID 167). As to conditions: S. cerevisiae bub3 mutant strain, stronger effect = higher value. The method, boiled down: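 Whole-cell yeast assay. The mutant strain was incubated with compounds, and growth inhibition was determined by comparison with vehicle-treated cells.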
Experiment [6] in a line: NCI Yeast Anticancer Drug Screen. Data for the mlh1 rad18 strain (AID 175). As to conditions: S. cerevisiae mlh1 rad18 strain growth inhibition, stronger effect = higher value. The essentials: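 Cells of a genetically altered yeast strain, deficient in DNA damage repair, were treated with compound. Their growth was then compared with that of vehicle-treated cultures to give inhibition.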

The mark [7] stands for this setting: at 5.0 µM (retest, dose inferred, filed as 0.5).
The mark [8] stands for this setting: at 50.0 µM (retest, dose inferred, filed as 5.0).

Values joined by “and” are separate entries in the source; they are usually repeats but may differ in a detail not shown here. Equal entries are not always repeated. About 79,000 compounds went through this panel and 15% of them were active in at least one assay; those are over-represented in the sample as a whole. Where a structure was tested more than once in an assay, its records may differ in their call. Active and inactive are the calls of the source. No stated cut-off is given here; in the data, active means growth inhibition above about 70%; inactive means the rest.

`CC(C)(C)C[CH2][Hg][Cl]`: the growth inhibition in experiment [1] (setting [7]) was 99% (active); in experiment [1] (setting [8]) it was 99% (active); in experiment [1] (at 50.0 µM), 99.2% (active); in experiment [2] (setting [7]), 100% (active); in experiment [2] (setting [8]) it was 99% (active); in experiment [2] (at 50.0 µM), 99.7% (active). For the same compound, the growth inhibition in experiment [3] (setting [7]) was 100% (active); in experiment [3] (setting [8]), 100% (active); in experiment [3] (at 50.0 µM) it was 99.5% (active); in experiment [4] (setting [7]) it was 99% (active); in experiment [4] (setting [8]), 100% (active); in experiment [4] (at 50.0 µM), 99.5% (active). In addition, the growth inhibition in experiment [5] (setting [7]) was 99% (active); in experiment [5] (setting [8]), 99% (active); in experiment [5] (at 50.0 µM) it was 99.6% (active); in experiment [6] (setting [7]), 100% (active); in experiment [6] (setting [8]), 100% (active); in experiment [6] (at 50.0 µM), 99.5% (active).

With `CSc1ccc2c(c1)c(CCN)c(C)n2Cc1ccccc1Cl`, the growth inhibition in experiment [1] (setting [7]) is 3% (inactive); in experiment [1] (setting [8]), 100% (active); in experiment [1] (at 50.0 µM), 99.5% (active); in experiment [2] (setting [7]), 0% (inactive); in experiment [2] (setting [8]), 100% (active); in experiment [2] (at 50.0 µM), 99.5% (active). Also, the growth inhibition is 12% (inactive) in experiment [3] (setting [7]); 99% (active) in experiment [3] (setting [8]); 99.3% (active) in experiment [3] (at 50.0 µM); -31% (inactive) in experiment [4] (setting [7]); 98% (active) in experiment [4] (setting [8]); 98.5% (active) in experiment [4] (at 50.0 µM). The growth inhibition in experiment [5] (setting [7]) was -7% (inactive); in experiment [5] (setting [8]) it was 99% (active); in experiment [5] (at 50.0 µM) it was 99.5% (active); in experiment [6] (setting [7]) it was 13% (inactive); in experiment [6] (setting [8]) it was 99% (active); in experiment [6] (at 50.0 µM), 99.4% (active).

For the compound `CCC(=O)C(CCN1CCC2(CCCc3ccccc32)CC1)(c1ccccc1)c1ccccc1`, the growth inhibition in experiment [1] (setting [7]) was -2% (inactive); in experiment [1] (setting [8]), 89% (active); in experiment [1] (at 50.0 µM), 98.4% (active); in experiment [2] (setting [7]), -5% (inactive); in experiment [2] (setting [8]), 93% (active); in experiment [2] (at 50.0 µM), 94.2% (active). Moreover, the growth inhibition in experiment [3] (setting [7]) is 3% (inactive); in experiment [3] (setting [8]), 93% (active); in experiment [3] (at 50.0 µM) it was 97.8% (active); in experiment [4] (setting [7]), -11% (inactive); in experiment [4] (setting [8]), 87% (active); in experiment [4] (at 50.0 µM) it was 87.2% (active). Further, the growth inhibition in experiment [5] (setting [7]) was -2% (inactive); in experiment [5] (setting [8]) it was 91% (active); in experiment [5] (at 50.0 µM) it was 94.2% (active); in experiment [6] (setting [7]), 3% (inactive); in experiment [6] (setting [8]) it was 92% (active); in experiment [6] (at 50.0 µM), 97.3% (active).

For `Clc1c(Cl)c(Cl)c([S][Pb]([c]2ccccc2)([c]2ccccc2)[c]2ccccc2)c(Cl)c1Cl`, the growth inhibition in experiment [1] (setting [7]) was 91% (active); in experiment [1] (setting [8]), 85% (active); in experiment [1] (at 50.0 µM), 98.5% (active); in experiment [2] (setting [7]) it was 96% (active); in experiment [2] (setting [8]) it was 92% (active); in experiment [2] (at 50.0 µM), 98.4% (active). The growth inhibition in experiment [3] (setting [7]) was 94% (active); in experiment [3] (setting [8]), 42% (inactive); in experiment [3] (at 50.0 µM), 98.8% (active); in experiment [4] (setting [7]), 84% (active); in experiment [4] (setting [8]) it was 89% (active); in experiment [4] (at 50.0 µM) it was 97.7% (active). Moreover, the growth inhibition in experiment [5] (setting [7]) was 92% (active); in experiment [5] (setting [8]), 96% (active); in experiment [5] (at 50.0 µM) it was 98.5% (active); in experiment [6] (setting [7]), 92% (active); in experiment [6] (setting [8]) it was 92% (active); in experiment [6] (at 50.0 µM) it was 98.3% (active).

Consider `CC(O[Si](c1ccccc1)(c1ccccc1)C(C)(C)C)[C@H](NC(=O)OC(C)(C)C)C(=O)O` (some centres not stated), for which the growth inhibition in experiment [1] (setting [7]) was -13% (inactive); in experiment [1] (setting [8]) it was 58% (inactive); in experiment [1] (at 50.0 µM) it was 86% (active); in experiment [2] (setting [7]) it was -4% (inactive); in experiment [2] (setting [8]), 97% (active); in experiment [2] (at 50.0 µM), 86.3% (active). For the same compound, the growth inhibition in experiment [3] (setting [7]) is 13% (inactive); in experiment [3] (setting [8]) it was 47% (inactive); in experiment [3] (at 50.0 µM) it was 88% (active); in experiment [4] (setting [7]), -15% (inactive); in experiment [4] (setting [8]), 98% (active); in experiment [4] (at 50.0 µM), 89.6% (active). Also, the growth inhibition was -9% (inactive) in experiment [5] (setting [7]); 95% (active) in experiment [5] (setting [8]); 55.5% (inactive) in experiment [5] (at 50.0 µM); 1% (inactive) in experiment [6] (setting [7]); 68% (inactive) in experiment [6] (setting [8]); 92.9% (active) in experiment [6] (at 50.0 µM).

For the compound `CC(=O)OCC12CCC(C)=CC1OC1C3(O)N=C(C)OC3C2(C)C12CO2` (configuration not stated), the growth inhibition in experiment [1] (setting [7]) is 35% (inactive); in experiment [1] (setting [8]), 78% (active); in experiment [1] (at 50.0 µM) it was 32.2% (inactive); in experiment [2] (setting [7]), 28% (inactive); in experiment [2] (setting [8]), 55% (inactive); in experiment [2] (at 50.0 µM), 69% (inactive). The growth inhibition in experiment [3] (setting [7]) was 46% (inactive); in experiment [3] (setting [8]), 76% (active); in experiment [3] (at 50.0 µM) it was 41% (inactive); in experiment [4] (setting [7]), 38% (inactive); in experiment [4] (setting [8]), 64% (inactive); in experiment [4] (at 50.0 µM) it was 56.3% (inactive). For the same compound, the growth inhibition in experiment [5] (setting [7]) was 18% (inactive); in experiment [5] (setting [8]) it was 69% (inactive); in experiment [5] (at 50.0 µM) it was 41.9% (inactive); in experiment [6] (setting [7]) it was 46% (inactive); in experiment [6] (setting [8]) it was 75% (active); in experiment [6] (at 50.0 µM), 18.4% (inactive).

Consider `c1cnc2c(c1)ccc1cccnc12`, for which the growth inhibition in experiment [1] (setting [7]) was 58% (inactive) and 14% (inactive); in experiment [1] (setting [8]) it was 97% (active) and 99% (active); in experiment [1] (at 50.0 µM) it was 99.5% (active) and 99.2% (active); in experiment [2] (setting [7]), 32% (inactive) and 27% (inactive); in experiment [2] (setting [8]) it was 99% (active); in experiment [2] (at 50.0 µM), 99.2% (active) and 98.9% (active). The growth inhibition was 50% (inactive) and 13% (inactive) in experiment [3] (setting [7]); 98% (active) in experiment [3] (setting [8]); 98.3% (active) and 99% (active) in experiment [3] (at 50.0 µM); 6% (inactive) and -24% (inactive) in experiment [4] (setting [7]); 98% (active) and 90% (active) in experiment [4] (setting [8]); 98% (active) and 96.2% (active) in experiment [4] (at 50.0 µM). Moreover, the growth inhibition was 42% (inactive) and 4% (inactive) in experiment [5] (setting [7]); 98% (active) and 99% (active) in experiment [5] (setting [8]); 98.8% (active) and 99% (active) in experiment [5] (at 50.0 µM); 52% (inactive) and 17% (inactive) in experiment [6] (setting [7]); 97% (active) and 98% (active) in experiment [6] (setting [8]); 98.8% (active) in experiment [6] (at 50.0 µM).

`CC(=O)Oc1ccc(N=C2C=C(Cl)C(=O)C(Cl)=C2)cc1`: the growth inhibition in experiment [1] (setting [7]) was 5% (inactive); in experiment [1] (setting [8]) it was 23% (inactive); in experiment [1] (at 50.0 µM), 34.5% (inactive); in experiment [2] (setting [7]) it was 9% (inactive); in experiment [2] (setting [8]), 26% (inactive); in experiment [2] (at 50.0 µM) it was -2.05% (inactive). Moreover, the growth inhibition in experiment [3] (setting [7]) was 2% (inactive); in experiment [3] (setting [8]), 24% (inactive); in experiment [3] (at 50.0 µM), 33.4% (inactive); in experiment [4] (setting [7]), 6% (inactive); in experiment [4] (setting [8]), 14% (inactive); in experiment [4] (at 50.0 µM), -23.8% (inactive). Besides, the growth inhibition in experiment [5] (setting [7]) is 9% (inactive); in experiment [5] (setting [8]) it was 46% (inactive); in experiment [5] (at 50.0 µM), 22.7% (inactive); in experiment [6] (setting [7]), 7% (inactive); in experiment [6] (setting [8]), 54% (inactive); in experiment [6] (at 50.0 µM), 19.9% (inactive).

Regarding `CC(=O)O[C@H]1C[C@@H]2OC3C=C(C)CCC3(C)[C@@]1(C)[C@@]21CO1` (some centres not stated), the growth inhibition in experiment [1] (setting [7]) is 99% (active); in experiment [1] (setting [8]), 99% (active); in experiment [1] (at 50.0 µM), 92.5% (active) and 18.9% (inactive); in experiment [2] (setting [7]), 100% (active); in experiment [2] (setting [8]), 100% (active); in experiment [2] (at 50.0 µM), 94.3% (active) and 1.7% (inactive). For the same compound, the growth inhibition in experiment [3] (setting [7]) was 99% (active); in experiment [3] (setting [8]), 99% (active); in experiment [3] (at 50.0 µM) it was 94% (active) and 32.1% (inactive); in experiment [4] (setting [7]), 99% (active); in experiment [4] (setting [8]), 99% (active); in experiment [4] (at 50.0 µM) it was 92.2% (active) and 6.4% (inactive). Further, the growth inhibition in experiment [5] (setting [7]) was 99% (active); in experiment [5] (setting [8]) it was 99% (active); in experiment [5] (at 50.0 µM) it was 92.7% (active) and 2.9% (inactive); in experiment [6] (setting [7]), 99% (active); in experiment [6] (setting [8]), 99% (active); in experiment [6] (at 50.0 µM), 92.8% (active) and 17.9% (inactive).
